Measurements: PubChem BioAssay (NCI)
Values joined by “and” are separate entries in the source; they are usually repeats but may differ in a detail not shown here. Equal entries are not always repeated. This is part of a sample that, as a whole, favours compounds with a hit. Of some 83,000 tested, about 20% had one in any assay.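 Negative percent growth values reflect cell death: -40 means 40% of the cells present at the start died, and -100 means all died.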 Active and inactive are the calls of the source. The calls were made as follows: active = growth percent below 10; inactive = the rest.

System: MDA-MB-468 breast
Test: NCI-60 one-dose screen, 48 h (100 = growth as untreated, 0 = no growth, -100 = all killed)
Conditions: 10 µM unless noted

Structure (SMILES) | growth
Cc1ccc2oc(=O)cc(-c3cc(-c4cc5ccccc5oc4=O)nc(N)c3C#N)c2c1 | 68.7% (inactive)
Nc1nc(N)c2c(ccc3nccc32)[nH]1 | 34.9% (inactive)
CC(C)C/C(=N\NC(=O)c1ccncc1)c1cc(Cl)ccc1O | -1.67% (active)
COc1cccc(CCC(=O)c2cc3c(N)c(C(=O)Nc4ccccc4)sc3nc2C)c1 | 25.2% (inactive)
COC(=O)c1[nH]c(=O)c(C#N)c(C(=O)OC)c1C(=O)c1ccccc1 | 102% (inactive)
Cn1cc(-c2nonc2-c2cn(C)c3ccc(Br)cc23)c2ccccc21 | 42.8% (inactive)
Nc1n[nH]c2cccc(C#Cc3cccc(NC(=O)c4cccc(OC(F)(F)F)c4)c3)c12 | 106% (inactive)
CCN(CC)CCSCCCNc1c2ccc(Cl)cc2nc2ccc(OC)cc12 | -50.2% (active)
COc1ccc(OC)c(NC(=O)c2sc3nc4c(cc3c2N)C(=O)CCC4)c1 | 37.5% (inactive)
COc1ccc(-c2nnc(SCC(=O)c3ccc(Cl)cc3)o2)cc1 | 109% (inactive)
CCOC(=O)c1sc2ncc(-c3ccc(C)cc3)n2c1C | 102% (inactive)
CCC(C)(C)C(=O)O[C@H]1C[C@@H](C)C=C2C=C[C@H](C)[C@H](CC[C@@H]3C[C@@H](O)CC(=O)O3)[C@H]21 | 52.6% (inactive)
CCOC(=O)c1cn2ncnc(Oc3ccc(NC(=O)NCCN4CCOCC4)c(Cl)c3)c2c1C | 85.1% (inactive)
COc1ccc2[nH]c(=O)c3c4ccccc4cn3c2c1 | 38% (inactive)
CC1=C[C@H]2c3c(c(O)c(O)c4oc5cc(O)cc(O)c5c(=O)c34)[C@H](c3cc(O)c(O)c4oc5cc(O)cc(O)c5c(=O)c34)[C@H]2C(C)(C)C1 | 3.99% (active) and -26.3% (active)
